Test results: PubChem BioAssay AID652072 (Broad Institute, 2013)
Records with an inconclusive call do not appear. Activity calls are given as the source filed them. No rule for the calls is given here.

assay: apoptosis induction over several timepoints, melanoma line – cell-based, LOX IMVI, luminescence, multiple timepoints, dry powder, mechanism study for HRAS target identification, dose response (AID 652072); conditions: caspase 3/7 luminescence; series mostly up to 35 µM; caspase 3/7 activation: at the top concentration

Caspase 3/7 activation, inactive:
Cc1onc(C(=O)N2CCN(C(c3ccc(Cl)cc3)c3ccc(Cl)cc3)CC2)c1[N+](=O)[O-] 28%
CCC(=O)N(c1ccc(OC)c(Cl)c1)C(C(=O)NCCc1ccccc1)c1cccs1 (centres undefined) -0.966%
C#CCCCC(=O)NCCOCCOCCOc1ccc(N(C(=O)CCl)C(C(=O)NCCc2ccccc2)c2cccs2)cc1Cl (centres undefined) 15.5%
Cc1onc(C(=O)N2CCN(C(c3ccc(Cl)cc3)c3ccc(OCCOCCOCCNC(=O)OC(C)(C)C)cc3)CC2)c1[N+](=O)[O-] (centres undefined) 10.7%
